# The campaign covered roughly 1,400 compounds. About 350 (25%) were called active. Another 2% or so got no clear call; they are omitted. A selection follows. Potency and affinity values are given separately. A number with no mark means an inactive call. How the calls were made is not given here.
# Assay: C. difficile growth inhibition, confirmation, 4-point retest (AID 1224921);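 further: plate controls were DMSO wells for no effect and levofloxacin 16 µg/mL wells for full effect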
# Details: Clostridioides difficile clinical isolate growth, OD600, 24 h, hits give low values; at 30 µM unless noted
row,SMILES,max activity
1,O=C(C[C@H]1C[C@@H]2c3cc(NC(=O)Nc4ccc(C(F)(F)F)cc4)ccc3O[C@@H]2[C@H](CO)O1)NCc1ccc(Cl)cc1,21.4%
2,CCCC(=O)Nc1ccc2c(c1)OC[C@H](C)N(CCc1ccccc1)C[C@H](C)[C@@H](OC)CN(C)C2=O,22%
3,C[C@H]1CN([C@@H](C)CO)C(=O)c2cccc(NC(=O)c3ccc(-c4nccs4)cc3)c2O[C@@H]1CN(C)C(=O)Nc1ccc(C(F)(F)F)cc1,20.3% [at 8 µM]
4,COc1ccccc1CNC(=O)C[C@H]1C[C@@H]2c3cc(NC(=O)NC4CCCC4)ccc3O[C@@H]2[C@H](CO)O1,-8.77% [at 2.1 µM]
5,C[C@@H]1CN([C@H](C)CO)C(=O)c2c(c3ccccc3n2C)-c2ccccc2CO[C@@H]1CN(C)Cc1ccncc1,24.2% [at 35 µM]
6,CCC(CO)Oc1cc(NCc2ccccc2)c2ncn(C(C)C)c2c1 (stereo unspecified),-5.47% [at 8 µM]
7,CCS(=O)(=O)Nc1ccc2c(c1)C(=O)N(C)C[C@H](OC)[C@H](C)CN(CC1CCCC1)[C@@H](C)CO2,11.3%
8,CC(C)=CCN(C(=O)C#Cc1ccccc1)[C@H](CO)c1ccccc1,14.2% [at 1.95 µM]
9,C[C@H](CO)N1C[C@H](C)[C@H](CN(C)Cc2ccc(C(F)(F)F)cc2)OCCCC[C@H](C)Oc2ccc(NS(C)(=O)=O)cc2C1=O,5.77% [at 1.95 µM]
10,CCCC#Cc1ccc2c(c1)O[C@@H](CN(C)Cc1ccncc1)[C@H](C)CN([C@@H](C)CO)S2(=O)=O,-9.09% [at 1.95 µM]
11,CO[C@@H]1CN(C)C(=O)c2ccc(NC(=O)c3nc4ccccc4s3)cc2OC[C@H](C)N(Cc2cccnc2)C[C@H]1C,25.4%
12,CCCC(O)C#Cc1cnc2c(c1)C(=O)N([C@H](C)CO)C[C@H](C)[C@H](CN(C)Cc1ccncc1)O2 (stereo partly specified),12%
13,C[C@H](CO)N1C[C@H](C)[C@H](CN(C)C(=O)c2cccc(F)c2)Oc2ncc(C3=CCCCC3)cc2C1=O,-6.68% [at 8 µM]
14,C[C@@H]1CN([C@H](C)CO)C(=O)c2c(c3ccccc3n2C)-c2ccccc2CO[C@@H]1CN(C)S(=O)(=O)CC(F)(F)F,28.3%
15,Cc1ccccc1S(=O)(=O)NCC[C@@H]1CC[C@@H](NC(=O)Nc2cccc(Cl)c2)[C@@H](CO)O1,23.9%
16,C[C@H]1CN([C@@H](C)CO)C(=O)Cc2cc(NS(C)(=O)=O)ccc2O[C@@H]1CN(C)Cc1ccccc1,11.3%
17,COCC(=O)Nc1ccc2c(c1)OC[C@@H](C)N(Cc1cncnc1)C[C@H](C)[C@@H](OC)CN(C)C2=O,-8.05% [at 1.95 µM]
18,C[C@H](CO)N1C[C@H](C)[C@H](CN(C)S(=O)(=O)c2ccsc2)OCc2ccccc2-c2ccccc2C1=O,-12.1% [at 0.5 µM]
19,C[C@H](O)C#Cc1ccc2c(c1)O[C@H](CN(C)CC1CCCCC1)[C@H](C)CN([C@H](C)CO)S2(=O)=O,20.7%

row,SMILES,max activity
1,C[C@H]1CN([C@@H](C)CO)C(=O)c2cc(NC(=O)Cc3ccccc3)ccc2O[C@@H]1CN(C)C(=O)Nc1ccccc1,-13.4% [at 0.5 µM]
2,C[C@H](NC(=O)C[C@H]1C=C[C@@H](NC(=O)CN2CCOCC2)[C@H](CO)O1)c1ccccc1,-8.28% [at 8 µM]
3,C/C=C/c1cnc2c(c1)C(=O)N([C@H](C)CO)C[C@@H](C)[C@@H](CN(C)Cc1ccc(F)cc1)O2,-15% [at 0.5 µM]
4,COc1ccccc1S(=O)(=O)N[C@H]1C=C[C@@H](CC(=O)N2CCCCC2)O[C@@H]1CO,-9.97% [at 8 µM]
5,CO[C@@H]1CN(C)C(=O)c2ccc(NC(=O)c3ccccc3F)cc2OC[C@H](C)N(CC2CC2)C[C@@H]1C,-12.3% [at 8 µM]
6,CCCC#Cc1ccc2c(c1)O[C@H](CN(C)Cc1cccnc1)[C@@H](C)CN([C@@H](C)CO)S2(=O)=O,13.7% [at 8 µM]
7,CCCNC(=O)N1C[C@H](C)[C@H](OC)CN(C)C(=O)c2cc(NC(C)=O)ccc2OC[C@H]1C,4.83% [at 8 µM]
8,CC(=O)N(C)C[C@@H]1Oc2ncc(C#Cc3ccc(F)cc3)cc2C(=O)N([C@@H](C)CO)C[C@@H]1C,32.1%
9,C/C=C/c1ccc2c(c1)O[C@H](CN(C)C(=O)Cc1ccncc1)[C@@H](C)CN([C@H](C)CO)S2(=O)=O,-10.9% [at 8 µM]
10,CCCN1C[C@@H](C)[C@@H](OC)CN(C)C(=O)c2cc(NC(=O)c3cccc(OC)c3)ccc2OC[C@@H]1C,-16.1% [at 1.95 µM]
11,COc1ccccc1C#Cc1ccc2c(c1)O[C@H](CN(C)Cc1cccnc1)[C@H](C)CN([C@@H](C)CO)S2(=O)=O,25.3%
12,Cc1ccccc1-c1ccc2c(c1)O[C@@H](CN(C)Cc1ccncc1)[C@@H](C)CN([C@H](C)CO)S2(=O)=O,49.5%
13,CO[C@H]1CN(C)C(=O)c2ccc(NC(=O)C3CC3)cc2OC[C@H](C)N(Cc2cncnc2)C[C@H]1C,-10.1% [at 1.95 µM]
14,CO[C@@H]1CN(C)C(=O)c2ccc(NC(=O)Nc3ccccc3)cc2OC[C@H](C)NC[C@@H]1C,-13.5% [at 8 µM]
15,CO[C@@H]1CN(C)C(=O)c2ccc(NC(=O)c3nc4ccccc4s3)cc2OC[C@H](C)N(Cc2ccncc2)C[C@@H]1C,26.2%
16,CO[C@@H]1CN(C)C(=O)c2ccc(NC(=O)c3nc4ccccc4s3)cc2OC[C@@H](C)N(Cc2ccncc2)C[C@@H]1C,23.4%
17,CO[C@@H]1CN(C)C(=O)c2ccc(NC(=O)Nc3ccccc3)cc2OC[C@H](C)NC[C@H]1C,-11.5% [at 0.5 µM]
18,CO[C@H]1CN(C)C(=O)c2ccc(NC(=O)Nc3ccccc3)cc2OC[C@@H](C)NC[C@H]1C,-11.9%
19,CO[C@H]1CN(C)C(=O)c2ccc(NC(=O)Nc3ccccc3)cc2OC[C@H](C)NC[C@H]1C,-20.9% [at 8 µM]

row,SMILES,max activity
1,COc1ccccc1S(=O)(=O)N[C@H]1C=C[C@H](CC(=O)N2CCCCC2)O[C@@H]1CO,-11.2% [at 1.95 µM]
2,C[C@H](NC(=O)C[C@@H]1C[C@@H]2c3cc(NC(=O)NC4CCCCC4)ccc3O[C@@H]2[C@@H](CO)O1)c1ccccc1,6.02% [at 8 µM]
3,CO[C@H]1CN(C)C(=O)c2cc(NC(=O)c3cc(C)on3)ccc2OC[C@H](C)N(C(C)=O)C[C@H]1C,-7.95% [at 1.95 µM]
4,O=C(C[C@@H]1C[C@@H]2c3cc(NC(=O)Nc4ccc(C(F)(F)F)cc4)ccc3O[C@@H]2[C@@H](CO)O1)NCC1CC1,20.8% [at 35 µM]
5,CC(C)[C@@H](C)NC(=O)N(C)C[C@@H]1OCc2ccccc2-c2ccccc2C(=O)N([C@H](C)CO)C[C@H]1C,47.6% [at 35 µM]
6,CO[C@H]1CN(C)C(=O)c2cc(NC(=O)C3CCC3)ccc2OC[C@H](C)N(Cc2ccc(F)cc2)C[C@H]1C,14.5%
7,COc1ccc(-c2ccc([C@H]3[C@H](C#N)N(C(=O)NC4CCCCC4)[C@H]3CO)cc2)cc1,32.4%
8,C[C@@H]1CN([C@H](C)CO)C(=O)c2cc(NC(=O)Nc3ccc(F)cc3)ccc2O[C@@H](C)CCCCO[C@H]1CN(C)Cc1ccc2c(c1)OCO2,-9.48%
9,C[C@@H]1CCCCO[C@H](CN(C)Cc2ccc3c(c2)OCO3)[C@@H](C)CN([C@H](C)CO)C(=O)c2cc(NC(=O)Nc3ccc(C(F)(F)F)cc3)ccc2O1,15.4% [at 1.95 µM]
10,C[C@H](CO)N1C[C@H](C)[C@H](CN(C)Cc2ccc3c(c2)OCO3)OCCCC[C@H](C)Oc2ccc(NC(=O)Nc3ccc(F)cc3)cc2C1=O,-7.04% [at 0.5 µM]
11,C[C@H](CO)N1C[C@H](C)[C@H](CN(C)Cc2ccc3c(c2)OCO3)OCCCC[C@H](C)Oc2ccc(NC(=O)Nc3ccc(C(F)(F)F)cc3)cc2C1=O,31.6% [at 0.5 µM]
12,C[C@@H]1CN([C@H](C)CO)C(=O)c2cc(NC(=O)Nc3ccc(C(F)(F)F)cc3)ccc2O[C@@H](C)CCCCO[C@@H]1CN(C)Cc1ccc2c(c1)OCO2,29.4% [at 1.95 µM]
13,C[C@@H]1CCCCO[C@H](CN(C)Cc2ccc3c(c2)OCO3)[C@H](C)CN([C@@H](C)CO)C(=O)c2cc(NC(=O)Nc3ccc(F)cc3)ccc2O1,23.7%
14,CC(C)CC#Cc1ccc2c(c1)O[C@@H](CN(C)CC1CCOCC1)[C@H](C)CN([C@@H](C)CO)S2(=O)=O,17.9%
15,CO[C@@H]1CN(C)C(=O)c2ccc(NC(=O)c3nc4ccccc4s3)cc2OC[C@@H](C)N(Cc2cccnc2)C[C@H]1C,33.1%
16,CC(C)CC#Cc1ccc2c(c1)O[C@H](CN(C)Cc1ccccc1F)[C@H](C)CN([C@H](C)CO)S2(=O)=O,28.2%
17,COc1ccccc1S(=O)(=O)N(C)C[C@H]1OCc2ccccc2-c2c(n(C)c3ccccc23)C(=O)N([C@@H](C)CO)C[C@H]1C,11.5%
18,C[C@@H]1CN([C@H](C)CO)S(=O)(=O)c2ccc(-c3ccccc3)cc2O[C@H]1CN(C)Cc1cccnc1,46%

# From PubChem BioAssay AID1224921 (Broad Institute, 2016)
